In paper PMC4336329 (PLoS ONE, 2015):
About 14,000 (4.5%) of roughly 310,000 compounds showed an effect of 50% or more. The effect is printed as a negative number. Shown is part of a subset that was picked to be rich in strong results.

The compounds below were run against human ether-à-go-go-related gene (hERG) potassium channel (human, UniProt Q12809) (assay: primary screen, population patch clamp on CHO cells stably expressing hERG; higher = less effect of the substance).
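Further: peak tail current of the secondary pulse compared with the same well before compound.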

Chain of human ether-à-go-go-related gene (hERG) potassium channel (Q12809 whole entry, looked up): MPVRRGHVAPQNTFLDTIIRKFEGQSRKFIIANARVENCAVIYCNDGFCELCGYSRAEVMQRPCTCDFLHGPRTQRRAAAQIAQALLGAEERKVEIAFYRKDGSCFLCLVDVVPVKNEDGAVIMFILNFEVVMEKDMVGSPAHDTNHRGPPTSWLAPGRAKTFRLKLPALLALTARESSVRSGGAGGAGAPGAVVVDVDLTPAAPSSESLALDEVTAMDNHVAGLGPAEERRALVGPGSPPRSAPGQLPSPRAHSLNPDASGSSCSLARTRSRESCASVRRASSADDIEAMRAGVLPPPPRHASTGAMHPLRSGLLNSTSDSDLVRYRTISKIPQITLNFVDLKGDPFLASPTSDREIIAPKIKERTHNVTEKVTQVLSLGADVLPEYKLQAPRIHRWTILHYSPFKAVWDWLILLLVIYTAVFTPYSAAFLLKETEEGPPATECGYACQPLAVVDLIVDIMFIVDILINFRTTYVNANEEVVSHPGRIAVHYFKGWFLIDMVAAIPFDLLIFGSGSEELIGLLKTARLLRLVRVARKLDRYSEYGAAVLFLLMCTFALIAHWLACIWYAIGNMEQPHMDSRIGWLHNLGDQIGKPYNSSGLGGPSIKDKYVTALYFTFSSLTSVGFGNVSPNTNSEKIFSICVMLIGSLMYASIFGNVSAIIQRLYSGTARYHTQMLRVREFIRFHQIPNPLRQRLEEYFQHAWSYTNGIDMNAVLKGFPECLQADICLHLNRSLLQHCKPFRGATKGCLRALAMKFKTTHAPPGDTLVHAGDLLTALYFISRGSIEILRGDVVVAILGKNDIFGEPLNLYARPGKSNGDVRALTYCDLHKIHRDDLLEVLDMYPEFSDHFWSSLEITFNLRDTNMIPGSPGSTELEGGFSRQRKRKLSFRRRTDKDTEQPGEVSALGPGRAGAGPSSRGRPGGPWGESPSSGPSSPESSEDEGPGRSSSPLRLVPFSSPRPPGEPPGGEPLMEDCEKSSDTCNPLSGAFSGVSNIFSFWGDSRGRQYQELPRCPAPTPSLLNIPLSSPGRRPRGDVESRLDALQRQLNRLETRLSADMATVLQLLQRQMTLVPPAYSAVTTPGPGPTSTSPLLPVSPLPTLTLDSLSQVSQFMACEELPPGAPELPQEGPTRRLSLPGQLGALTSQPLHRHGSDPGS

Row | Structure (SMILES) | hERG current change (%, negative = inhibition) at 10uM
1 | CCCCCn1c(CN2CCN(c3cccc(Cl)c3)CC2)nc2c1c(=O)[nH]c(=O)n2C | -63.3%
2 | Cc1nn(-c2cccc([N+](=O)[O-])c2)c(N)c1-c1ccccc1 | -68.7%
3 | CC(C)(C)OC(=O)N1CCC(NC(=O)c2nc[nH]c2C(=O)NC2CCN(C(=O)OC(C)(C)C)CC2)CC1 | -31.5%
4 | C/C(CC(=O)Nc1ccc2c(c1)OCCO2)=N\NC(=O)Cc1ccc(Cl)cc1 | 11.2%
5 | Cn1cccc1-c1nc2ccccc2n1Cc1ccccc1 | -29.1%
6 | O=C(Nc1ccc2c(c1)OCCO2)N1CCN(c2ccc(F)cc2)CC1 | -5.49%
7 | COc1ccc2c(c1)c(=O)c(C(=O)c1ccccc1)cn2Cc1ccccc1 | -71.8%
8 | CCOc1ccc2ncc(S(=O)(=O)c3ccccc3)c(N3CCN(c4ccccc4)CC3)c2c1 | -2.21%
9 | COc1cccc(CNc2nc3nc(C)cc(C)n3n2)c1 | -15.6%
10 | COc1ccc(C(=O)NC2CC3CCCC(C2)N3Cc2ccccc2)cc1OC (centres unmarked) | -23.6%
11 | CCCCCc1cc(=O)oc2c(C(CCN3CCCC(C)C3)c3ccc(N(C)C)cc3)c(OC)cc(OC)c12 (centres unmarked) | 6.65%
12 | COc1ccc(OCC(O)CN2CC(C)OC(C)C2)cc1.Cl (centres unmarked) | 17.5%
13 | CC(=O)OCc1nc2ccccc2s1 | 12%
14 | CC(C)=C1C2CCC1C(C(=O)Nc1cc(C)cc(C)c1)C2C(=O)O (centres unmarked) | 14%
15 | Cn1c2c(c(=O)n(C)c1=O)C(CC(=O)Nc1ccccc1)C(=O)N2 (centres unmarked) | 2.49%
16 | Cc1ccc(Nc2nc(N)nc(CN3CCN(c4ccccc4)CC3)n2)cc1Cl | -66.4%
17 | CCOCCCNC(=S)N(Cc1ccccc1)Cc1nc2ccccc2c(=O)[nH]1 | -22.3%
18 | CCOc1ccc(-n2nnc3c(=O)n(CC(=O)N4CCCc5ccccc54)cnc32)cc1 | -4.52%
19 | Nc1nc2ncc(C(=O)c3cc(F)ccc3O)cc2s1 | -0.22%
20 | OCC1(Cc2ccc(F)cc2F)CCCN(Cc2ccc(Cl)cc2)C1 (centres unmarked) | -74.6%
21 | CN=CC1=C(O)c2ccccc2C1=O | 14.7%
22 | N#Cc1nc(-c2cccc3ccccc23)oc1NCCN1CCCCC1 | -36.2%
23 | O=C(NCCCCCCCCCNC(=O)C(F)(F)F)C(F)(F)F | -4.99%
24 | Cc1ccc(NC(=O)c2cccc3c2-c2ccccc2C3=O)cc1C | -9.58%
25 | COc1ccc(CCNC(=O)CCCn2c(SCC#N)nc3ccccc3c2=O)cc1OC | -12.7%

Row | Structure (SMILES) | hERG current change (%, negative = inhibition) at 10uM
26 | O=C(c1cccc(Cl)c1)C1CCCN(Cc2ccon2)C1 (centres unmarked) | -26.3%
27 | Cc1cc(C)nc(NS(=O)(=O)c2ccc(N/C=C/C(=O)c3ccc(Cl)c(Cl)c3)cc2)n1 | 25.6%
28 | O=C(Nc1ccc([N+](=O)[O-])cc1)Nc1nc(-c2ccc(Cl)s2)cs1 | 25.7%
29 | CC1CN(c2nc3c(c(=O)n(Cc4ccc(Cl)c(Cl)c4)c(=O)n3C)n2C)CC(C)O1 (centres unmarked) | -35.7%
30 | CC(C(=O)N1CCc2ccccc21)N(C)CC(=O)Nc1ccccc1Cl (centres unmarked) | -29.2%
31 | CCCCn1c(=NC(=O)c2ccco2)c(C(=O)OCC)cc2c(=O)n3ccccc3nc21 | -71.7%
32 | CC(C)NC(=O)c1cc(-c2ccco2)nn1-c1ccc(Cl)cc1 | -27.4%
33 | Cc1ccc2[nH]c3c(=O)n(CC(=O)Nc4ccccc4N4CCN(C)CC4)ncc3c2c1 | -5.73%
34 | N=c1c(C(=O)NCc2ccc(F)cc2)cc2c(=O)n3ccccc3nc2n1CC1CCCO1 (centres unmarked) | -77.4%
35 | Cc1c(N2C(=O)c3ccc(F)cc3C2=O)c(=O)n(-c2ccccc2)n1C | 13.6%
36 | COCCNC(=O)CCn1nc(-c2ccc(Cl)cc2)ccc1=O | -30.2%
37 | COc1cc2nc(SCC(=O)NCCc3ccccc3)n(Cc3ccco3)c(=O)c2cc1OC | -43.3%
38 | C=C[C@H]1CN2CC[C@H]1C[C@@H]2[C@@H](O)c1ccnc2ccccc12 | -57.1%
39 | CCOC(=O)c1c(C)[nH]c(C)c1S(=O)(=O)NCC1CCN(Cc2cccc(Cl)c2)CC1 | -20.5%
40 | C=CCN1CC(C(=O)N2CCC(Cc3ccc(Cl)cc3)(C(=O)OCC)CC2)CC1=O (centres unmarked) | -72.4%
41 | Cc1cc(-n2nc(C)cc2C)n2ncc(-c3ccccc3)c2n1 | 16.2%
42 | COc1ccc(NC(=O)CN2CCN(CC(=O)Nc3ccccc3Cl)CC2)cc1 | -74.1%
43 | CN1C(C(=O)NCc2cccc(C(F)(F)F)c2)CC2Cn3c(nc4cc(Cl)c(Cl)cc43)C21 (centres unmarked) | -73.6%
44 | CCc1nnc(NC(=O)C2CCCN2C(=O)Nc2ccc(Cl)cc2)s1 (centres unmarked) | 1.86%
45 | CCc1ccc2c(c1)c1nc(C)sc1n2CC | -5.89%
46 | Nc1cc(N2CCCCC2)c(Cl)cc1[N+](=O)[O-] | -10.8%
47 | Cl.OC(COCC1COc2ccccc2O1)CN1CCCCC1 (centres unmarked) | -43.6%
48 | Cc1ccc2cc(CN(CCCN(C)C)C(=S)NCc3ccccc3)c(=O)[nH]c2c1C | -50.3%
49 | N#Cc1ccc(CN2CCN(C(=O)CNS(=O)(=O)c3ccc4c(c3)OCCCO4)CC2)cc1 | -20.8%
50 | Cn1c(Cc2ccccc2)nnc1SCC(=O)Nc1ccc2c(c1)OCO2 | 5.64%

Row | Structure (SMILES) | hERG current change (%, negative = inhibition) at 10uM
51 | O=C1CN(C(=O)CSc2nnc(Nc3ccccc3)s2)c2ccccc2N1 | 0.255%
52 | CCOC(=O)C1CCCN(CCC(=O)Nc2cc(C)cc(C)c2)C1 (centres unmarked) | -58.4%
53 | CN(CC(=O)Nc1ccc(Cl)c(Cl)c1)CC(=O)Nc1ccc2c(c1)OCO2 | -3.52%
54 | COc1cccc(N=Nc2c(C)[nH]n(-c3ccccc3)c2=O)c1 | 10.1%
55 | CCCN1CCC(CCOc2ccccc2)(C(=O)OCC)CC1 | -58.5%
56 | CCOc1ccccc1NC(=O)c1ccc2c(=O)n3c(nc2c1)CCCCC3 | -58.6%
57 | O=C(Nc1ccnn1C1CCN(Cc2ccc3nonc3c2)CC1)c1cccc(F)c1 | -37.4%
58 | Cc1oc(-c2cc(F)ccc2F)nc1CN1CCN(C)C(=O)[C@@H]1C | 8.32%
59 | NS(=O)(=O)c1cccc(NC(=O)COC(=O)C2(c3cccc(F)c3)CCCC2)c1 | -6.66%
60 | COc1ccc(Cc2noc(CN(C)CC3(N4CCOCC4)CCCCC3)n2)cc1OC | -15.5%
61 | CC1CCN(c2ccccc2NC(=O)c2cc([N+](=O)[O-])ccc2N2CCOCC2)CC1 | -2.63%
62 | COC1CCCN(C(=O)c2ccc(OC3CCN(S(=O)(=O)N(C)C)CC3)cc2)C1 (centres unmarked) | 8.14%
63 | CC1CN(C(=O)CCC(=O)NCc2ccc(Cl)cc2)c2ccccc2O1 (centres unmarked) | -53.6%
64 | COc1ccccc1NC(=O)C(C)N(C)CCOc1ccccc1 (centres unmarked) | 16.5%
65 | CCCc1[nH]nc2c1C(Cc1ccccc1)C(C#N)=C(N)O2 (centres unmarked) | 0.432%
66 | Cc1ccc(C(=O)CCC(=O)Nc2cccc(C)c2)cc1 | 15.3%
67 | Cc1cc(=O)[nH]c2nnnn12 | 4.44%
68 | CCN(CC)C(=O)C1CCCN(c2ccc([N+](=O)[O-])cc2/C=N/NC(=O)c2cccc(Br)c2)C1 (centres unmarked) | -0.713%
69 | CCc1cc(C(=O)N(C)CC(=O)Nc2c(Cl)cccc2Cl)sc1C | -2.89%
70 | N#Cc1cccc(Nc2c3c(nc4ccccc24)CCCC3)c1 | -74.8%
71 | O=C(Nc1ccc2c(c1)OCO2)c1nn(-c2ccccc2)c(=O)c2ccccc12 | 11%
72 | CCn1c(SCC(=O)Nc2ccc(C(=O)OC)cc2)nnc1-c1cccs1 | -10.7%
73 | CC(C)(C)C1c2[nH]c3ccccc3c2CCN1CCCn1cccn1 (centres unmarked) | -19.5%
74 | O=C(COc1ccc(F)cc1)c1ccc2c(c1)CCCC2 | -5.65%
75 | Cc1ccn(CCC(=O)O)n1 | 26.6%

Row | Structure (SMILES) | hERG current change (%, negative = inhibition) at 10uM
76 | O=C(Nc1ccc2c(c1)OCO2)C1CCCN(S(=O)(=O)c2cccs2)C1 (centres unmarked) | 10.7%
77 | Cc1cccc(OCC(=O)N2CCN(S(C)(=O)=O)CC2)c1 | 11.2%
78 | Cc1ccc(NC(=O)CN2CCN(CCN=CC3=C(O)CC(c4ccc(C)cc4)CC3=O)CC2)cc1 (centres unmarked) | -45.3%
79 | CCOC(=O)Cc1csc(NC(=O)NC2(C(F)(F)F)Oc3ccccc3O2)n1 | 5.19%
80 | COc1ccccc1C(CC(=O)Nc1nccs1)c1ccco1 (centres unmarked) | 2.68%
81 | N#C/C(=C/c1ccc(-c2ccccc2[N+](=O)[O-])o1)C(=O)NCCN1CCCCC1 | -69.1%
82 | CCCCn1nnnc1NCc1cccnc1 | 8.93%
83 | COc1cccc(N2CCN(Cc3nc(N)nc(Nc4ccccc4OC)n3)CC2)c1 | -25.6%
84 | Cn1nc(C(=O)N2CCN(c3ccc(F)cc3)CC2)c2c1-c1ccccc1S(=O)(=O)C2 | -54.3%
85 | COC(=O)Nc1ccc(S(=O)(=O)N2CCC(C(=O)N(C)C3CCCCC3)CC2)cc1 | 9.22%
86 | COc1ccc(Cl)cc1NC(=O)CN(C)C(=O)c1ccc2c(c1)CC(c1ccccc1)OC2=O (centres unmarked) | -41.8%
87 | CCCOC(=O)c1[nH]c2c(c1C)C(=O)CC(c1ccc(OC)c(OC)c1)C2 (centres unmarked) | -4.07%
88 | CC1=C(C(=O)Nc2ccc(F)cc2)C(c2ccc(C)o2)C2=C(CC(C)(C)CC2=O)N1 (centres unmarked) | -7.85%
89 | COc1ccc(OCC(O)Cn2ccnc2C)cc1 (centres unmarked) | 5.09%
90 | CC(=O)N(c1ccccc1)C1SC(=O)N(c2ccccc2)C1=O (centres unmarked) | 13.9%
91 | CC(C)c1ccc(OCC(O)CN2CCCC2)cc1.Cl (centres unmarked) | -11.1%
92 | Brc1ccccc1OCCN1CCCC1 | -1.74%
93 | COC(=O)c1c(NC(=O)c2ccccc2)sc2c1CC(C)(C)NC2(C)C | -5%
94 | Cn1c(NC(=O)c2ccco2)c(-c2ccccc2)c(=O)c2ccccc21 | 13.6%
95 | CC(=O)n1cc(/C=N/NC(N)=S)c2ccccc21 | -18.4%
96 | CCc1ccc(NC(=O)C(=O)NCCN2CCN(Cc3ccc([N+](=O)[O-])cc3)CC2)cc1 | -72.5%
97 | CCOC(=O)N1CCN(C(=O)/C(=C\c2ccc(SC)cc2)NC(=O)c2ccccc2)CC1 | -78.5%
98 | Cc1ccccc1Nc1cc(C(=O)NCc2ccco2)c2ccccc2n1 | 20.3%
